Test results reported in PubChem BioAssay AID1159580 (chemical genetic matrix, 2015).
Several values for one entry are separate records, joined by “and”; a condition that tells them apart may be missing. Equal values may be shown once. The campaign covered roughly 5,500 compounds. About 2,000 (36%) were called active. Not shown: some 18% with an inconclusive outcome. Cut-off read from the data, not from the text of the source: active = normalized growth mostly below about 0.91 (no sharp cut-off); inconclusive = no clear call, values can overlap the other calls; inactive = mostly above about 0.92. Some of the results follow.

Experiment: chemical genetic growth profiling, strain panel (AID 1159580);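 note: tested at 20 µM; growth read once vehicle control cultures reached saturation at 30 °C; 1 = growth at the plate median or of vehicle wells; lower values mean less growth of the strain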
Details: S. cerevisiae deletion strains, growth OD
[1] = locus YGR229C, strain SMI1, stronger effect = lower value
[2] = locus YMR307W, strain GAS1, stronger effect = lower value
[3] = locus YPL055C, strain LGE1, stronger effect = lower value

Measured: normalized growth

Oc1ccc(Cn2cc[nH]c2=S)cc1
active: locus YNL197C, strain WHI3, stronger effect = lower value 0.477 | locus YOR083W, strain WHI5 (second series), stronger effect = lower value 0.681
inactive: locus YAL040C, strain CLN3, stronger effect = lower value 0.993 | locus YCL061C, strain MRC1 (second series), stronger effect = lower value 1.01 | locus YDR363W, strain ESC2, stronger effect = lower value 1 | locus YER002W, strain NOP16, stronger effect = lower value 1.03 | [1] 0.986 | [2] 1 | locus YNL175C, strain NOP13, stronger effect = lower value 1 | locus YNL224C, strain SQS1, stronger effect = lower value 0.999 | [3] 1.01

Cn1cc[nH]c1=S
inactive: locus YAL021C, strain ccr4, stronger effect = lower value 0.981 | locus YAL026C, strain drs2, stronger effect = lower value 0.99 | locus YAL030W, strain snc1, stronger effect = lower value 0.99 | locus YBL061C, strain skt5, stronger effect = lower value 0.99 | locus YBR009C, strain hhf1, stronger effect = lower value 1.03 | locus YBR021W, strain FUR4, stronger effect = lower value 0.991 | locus YBR023C, strain chs3, stronger effect = lower value 0.98 | locus YBR171W, strain sec66, stronger effect = lower value 0.99 | locus YBR229C, strain ROT2, stronger effect = lower value 1.01 | locus YBR231C, strain swc5, stronger effect = lower value 1 | locus YBR279W, strain paf1, stronger effect = lower value 0.974 | locus YCL011C, strain gbp2, stronger effect = lower value 0.967 | locus YCL016C, strain dcc1, stronger effect = lower value 0.963 | locus YCL029C, strain bik1, stronger effect = lower value 0.976 | locus YCL069W, strain vba3, stronger effect = lower value 0.999 | locus YCR088W, strain abp1, stronger effect = lower value 0.991 | locus YDL005C, strain med2, stronger effect = lower value 0.963 | locus YDL035C, strain GPR1, stronger effect = lower value 1.01 | locus YDL040C, strain nat1, stronger effect = lower value 0.989 | locus YDL074C, strain BRE1, stronger effect = lower value 1.02 | locus YDL101C, strain DUN1, stronger effect = lower value 0.996 | locus YDL185W, strain tfp1, stronger effect = lower value 0.935 | locus YDL192W, strain arf1, stronger effect = lower value 0.971 | locus YDR001C, strain nth1, stronger effect = lower value 0.989 | locus YDR069C, strain doa4, stronger effect = lower value 1.01 | locus YDR101C, strain arx1, stronger effect = lower value 1.02 | locus YDR137W, strain rgp1, stronger effect = lower value 0.985 | locus YDR159W, strain sac3, stronger effect = lower value 0.974 | locus YDR162C, strain NBP2, stronger effect = lower value 1.01 | locus YDR195W, strain ref2 0.99 | locus YDR297W, strain sur2, stronger effect = lower value 1.01 | locus YDR318W, strain mcm21, stronger effect = lower value 0.968 | locus YDR334W, strain swr1, stronger effect = lower value 0.973 | locus YDR335W, strain msn5, stronger effect = lower value 1 | locus YDR388W, stronger effect = lower value 0.991 | locus YDR392W, strain spt3, stronger effect = lower value 0.887 | locus YDR502C, strain sam2, stronger effect = lower value 0.993 | locus YEL003W, strain gim4, stronger effect = lower value 1 | locus YEL037C, strain rad23, stronger effect = lower value 0.98 | locus YEL061C, strain CIN8 (second series), stronger effect = lower value 0.984 | locus YEL061C, strain CIN8, stronger effect = lower value 0.985 | locus YER015W, strain faa2, stronger effect = lower value 0.993 | locus YER016W, strain bim1, stronger effect = lower value 0.978 | locus YER110C, stronger effect = lower value 0.967 | locus YER111C, strain swi4, stronger effect = lower value 0.967 | locus YER155C, strain BEM2 (second series), stronger effect = lower value 0.976 | locus YER155C, strain BEM2, stronger effect = lower value 1 | locus YER167W, strain BCK2, stronger effect = lower value 1 | locus YFR010W, strain ubp6, stronger effect = lower value 1.01 | locus YGL078C, strain dbp3, stronger effect = lower value 0.956 | locus YGL086W, strain mad1, stronger effect = lower value 1.01 | locus YGL167C, strain pmr1, stronger effect = lower value 0.992 | locus YGL173C, strain kem1, stronger effect = lower value 0.987 | locus YGL227W, strain vid30, stronger effect = lower value 1.01 | locus YGL240W, strain doc1, stronger effect = lower value 0.981 | locus YGL248W, strain PDE1, stronger effect = lower value 1 | locus YGL253W, strain hxk2, stronger effect = lower value 0.97 | locus YGR078C, strain PAC10, stronger effect = lower value 1 | locus YGR135W, strain pre9, stronger effect = lower value 0.938 | [1] 1.01 | locus YGR252W, strain gcn5, stronger effect = lower value 0.958 | locus YHR013C, strain ard1, stronger effect = lower value 0.949 | locus YHR027C, strain rpn1, stronger effect = lower value 1 | locus YHR030C, strain SLT2, stronger effect = lower value 0.997 and 1.04 | locus YHR079C, strain IRE1 (second series), stronger effect = lower value 0.971 | locus YHR079C, strain IRE1, stronger effect = lower value 1.04 | locus YHR094C, strain hxt1, stronger effect = lower value 0.992 | locus YHR129C, strain ARP1, stronger effect = lower value 1.01 | locus YHR142W, strain chs7, stronger effect = lower value 0.981 | locus YHR200W, strain rpn10, stronger effect = lower value 0.971 | locus YIL066C, strain RNR3, stronger effect = lower value 1.01 | locus YIL073C, strain SPO22, stronger effect = lower value 0.929 | locus YIL125W, strain kgd1, stronger effect = lower value 0.986 | locus YIR030C, strain dcg1, stronger effect = lower value 0.964 | locus YJL092W, strain hpr5, stronger effect = lower value 1 | locus YJL095W, strain BCK1 (second series), stronger effect = lower value 0.988 | locus YJL095W, strain BCK1, stronger effect = lower value 0.991 and 1.03 | locus YJL115W, strain asf1, stronger effect = lower value 0.988 | locus YJL129C, strain trk1, stronger effect = lower value 0.963 | locus YJL134W, strain LCB3, stronger effect = lower value 0.999 | locus YJL154C, strain vps35, stronger effect = lower value 0.984 | locus YJL164C, strain tpk1, stronger effect = lower value 1.02 | locus YJL166W, strain qcr8, stronger effect = lower value 1.03 | locus YJL168C, strain set2, stronger effect = lower value 0.984 | locus YJL187C, strain SWE1 (second series), stronger effect = lower value 1 | locus YJR043C, strain POL32, stronger effect = lower value 1.02 | locus YJR066W, strain TOR1, stronger effect = lower value 0.991 | locus YJR075W, strain HOC1, stronger effect = lower value 0.997 | locus YKL009W, strain mrt4, stronger effect = lower value 0.966 | locus YKL068W, stronger effect = lower value 0.987 | locus YKL085W, strain MDH1 (second series), stronger effect = lower value 0.967 | locus YKL085W, strain MDH1, stronger effect = lower value 0.967 | locus YKL160W, strain elf1, stronger effect = lower value 0.952 | locus YKL190W, strain CNB1, stronger effect = lower value 0.985 | locus YKR001C, strain vps1, stronger effect = lower value 0.996 | locus YKR026C, strain gcn3, stronger effect = lower value 0.985 | locus YKR091W, strain srl3, stronger effect = lower value 0.983 | locus YLL001W, strain dnm1, stronger effect = lower value 1 | locus YLL026W, stronger effect = lower value 1 | locus YLL041C, strain sdh2, stronger effect = lower value 1.01 | locus YLR027C, strain aat2, stronger effect = lower value 0.991 | locus YLR039C, strain RIC1, stronger effect = lower value 0.879 | locus YLR058C, strain SHM2, stronger effect = lower value 1 | locus YLR102C, strain apc9, stronger effect = lower value 0.972 | locus YLR113W, strain HOG1, stronger effect = lower value 1.03 | locus YLR221C, strain rsa3, stronger effect = lower value 1.04 | locus YLR258W, strain gsy2, stronger effect = lower value 0.979 | locus YLR262C, strain YPT6 (second series), stronger effect = lower value 1.06 | locus YLR262C, strain YPT6, stronger effect = lower value 0.995 | locus YLR268W, strain sec22, stronger effect = lower value 0.981 | locus YLR320W, strain mms22, stronger effect = lower value 0.999 | locus YLR330W, strain CHS5, stronger effect = lower value 0.995 | locus YLR342W, strain FKS1 (second series), stronger effect = lower value 1.01 | locus YLR342W, strain FKS1, stronger effect = lower value 0.97 | locus YLR357W, strain rsc2, stronger effect = lower value 0.98 | locus YLR370C, strain arc18, stronger effect = lower value 0.978 | locus YLR371W, strain rom2, stronger effect = lower value 0.983 | locus YLR384C, strain iki3, stronger effect = lower value 0.997 | locus YLR418C, strain cdc73, stronger effect = lower value 0.965 | locus YML016C, strain PPZ1, stronger effect = lower value 1.01 | locus YML032C, strain rad52, stronger effect = lower value 0.994 | locus YML120C, strain ndi1, stronger effect = lower value 1.01 | locus YML124C, strain tub3, stronger effect = lower value 0.977 | locus YMR058W, strain fet3, stronger effect = lower value 0.995 | locus YMR078C, strain ctf18, stronger effect = lower value 0.96 | locus YMR125W, strain sto1, stronger effect = lower value 0.973 | locus YMR129W, stronger effect = lower value 1 | locus YMR205C, strain PFK2, stronger effect = lower value 0.984 | locus YMR223W, strain ubp8, stronger effect = lower value 0.952 | locus YMR231W, strain pep5, stronger effect = lower value 0.981 | [2] 1.05 | locus YNL067W, strain RPL9B, stronger effect = lower value 0.997 | locus YNL071W, strain lat1, stronger effect = lower value 0.989 | locus YNL153C, strain GIM3, stronger effect = lower value 1.01 | locus YNL183C, strain NPR1, stronger effect = lower value 0.993 | locus YNL209W, strain ssb2, stronger effect = lower value 0.979 | locus YNL233W, strain BNI4, stronger effect = lower value 1 | locus YNL248C, strain rpa49, stronger effect = lower value 0.965 | locus YNL250W, strain rad50, stronger effect = lower value 0.964 | locus YNL271C, strain bni1, stronger effect = lower value 0.97 | locus YNL298W, strain CLA4, stronger effect = lower value 0.946 | locus YNL307C, strain MCK1, stronger effect = lower value 0.982 | locus YNL322C, strain KRE1 (second series), stronger effect = lower value 0.966 | locus YNR049C, strain mso1, stronger effect = lower value 0.998 | locus YNR052C, strain pop2, stronger effect = lower value 0.962 | locus YOL006C, strain TOP1, stronger effect = lower value 0.987 | locus YOL012C, strain htz1 0.891 | locus YOL147C, strain pex11, stronger effect = lower value 0.973 | locus YOR001W, strain rrp6, stronger effect = lower value 1.03 | locus YOR061W, strain CKA2, stronger effect = lower value 1 | locus YOR069W, strain VPS5, stronger effect = lower value 1.01 | locus YOR070C, strain gyp1, stronger effect = lower value 0.994 | locus YOR080W, strain dia2, stronger effect = lower value 1 | locus YOR083W, strain WHI5, stronger effect = lower value 0.922 | locus YOR106W, strain vam3, stronger effect = lower value 0.977 | locus YOR136W, strain idh2, stronger effect = lower value 0.987 | locus YOR144C, strain elg1, stronger effect = lower value 0.986 | locus YOR184W, strain ser1, stronger effect = lower value 0.974 | locus YOR231W, strain MKK1, stronger effect = lower value 1.04 | locus YOR265W, strain rbl2, stronger effect = lower value 0.997 | locus YOR270C, strain vph1, stronger effect = lower value 1.07 | locus YOR290C, strain snf2, stronger effect = lower value 0.955 | locus YOR316C, strain cot1, stronger effect = lower value 0.974 | locus YPL051W, strain arl3, stronger effect = lower value 0.98 | [3] 0.999 | locus YPL078C, strain atp4, stronger effect = lower value 1 | locus YPL106C, strain sse1, stronger effect = lower value 0.965 | locus YPL240C, strain hsp82, stronger effect = lower value 1.02 | locus YPL241C, strain CIN2, stronger effect = lower value 1 | locus YPL256C, strain CLN2, stronger effect = lower value 1.06 | locus YPR119W, strain clb2, stronger effect = lower value 0.968 | locus YPR141C, strain kar3, stronger effect = lower value 0.977 | locus YPR163C, strain tif3, stronger effect = lower value 0.976 | locus YPR167C, strain met16, stronger effect = lower value 0.983 | strain wtn01, stronger effect = lower value 0.97
